Most compounds without a hit are left out; they make up all but 4.6% or so of the library.
tim10-1 inh: growth inhibitors of tim10-1 mutant yeast, primary screen, luminescence, uHTS; 330,000 tested, 2.2% active; inhibition, % at 20 µM; S. cerevisiae tim10-1 ts strain growth, BacTiter-Glo, 24 h; AID 463190, 2010;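 active means inhibition of at least 40%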;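 further: mutant grown at 25 °C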
TIM10 inh: growth inhibitors of isogenic TIM10 control yeast, primary screen, counter-screen for tim10-1 yeast inhibitor project, luminescence, uHTS; S. cerevisiae TIM10 strain growth, BacTiter-Glo luminescence, 24 h; inhibition, % at 10 µM; 330,000 tested, 1.4% active;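 active means inhibition of 40% or more at the single tested concentration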;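 further: wild-type TIM10 isogenic control strain grown at permissive 25 °C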
NLRP3 yeast inh: NALP3 inflammasome inhibitors in reconstituted yeast, primary screen, luminescence, uHTS; AID 2825, 2010; inhibition, % at 10 µM; 330,000 tested, 0.39% active; Yeast reconstituted NLRP3/ASC/caspase-1, beta-gal luminescence, 24 h;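 active means inhibition of 50% or more; inactive means inhibition below 50%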
SKKanGAS inh: S. pyogenes SKKanGAS growth inhibitors in kanamycin, primary screen, streptokinase expression inhibitor project, SKKanGAS strain, BacTiter-Glo luminescence; 300,000 tested, 1.3% active; 6 h; inhibition, % at 7.5 µM; AID 1662, 2009;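 active means mean replicate score, as percent of positive control median, at least 50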;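 further: strain carries kanamycin resistance gene driven by streptokinase promoter and grows in 40 µg/ml kanamycin; loss of luminescence reflects streptokinase promoter inhibition or plain growth inhibition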
PfHsp90 set2: growth inhibition of PfHsp90-expressing yeast, primary screen, antimalarial PfHsp90 inhibitor project, S. cerevisiae, BacTiter-Glo luminescence, single point, set 2; inhibition, % at 9.4 µM; 310,000 tested, 0.32% active; BacTiter-Glo ATP, 48 h; yeast lacking PDR1 and PDR3 efflux regulators;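 active means every replicate shows inhibition above about 80%, whatever the replicate mean, limit read from the data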
tim23-1 inh: growth inhibitors of tim23-1 mutant yeast, primary screen, luminescence, uHTS; S. cerevisiae tim23-1 growth, BacTiter-Glo luminescence, 24 h; inhibition, % at 20 µM; 330,000 tested, 1.3% active; AID 463212, 2010;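 active means growth inhibition of the mutant yeast at or above 50%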;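 further: temperature-sensitive mutant grown at 25 °C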
tim10-1 confirm: growth inhibitors of tim10-1 mutant yeast, confirmation, single concentration, luminescence, S. cerevisiae; inhibition, % at 20 µM; 7,400 tested, 56% active; shares compounds with tim10-1 inh; S. cerevisiae tim10-1 ts strain growth, BacTiter-Glo, 24 h;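 active means inhibition of yeast growth at or above a set limit in either of two repeat tests at 20 µM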;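 further: tim10-1 mutant grown at permissive 25 °C to find synthetic lethal compounds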
Numbers stand for hits; . = inactive; / = not tested or not shown.

SMILES	tim10-1 inh	TIM10 inh	NLRP3 yeast inh	SKKanGAS inh	PfHsp90 set2	tim23-1 inh	tim10-1 confirm
COc1ccccc1CNC(=O)CCS(=O)(=O)c1ccc2c(c1)CC(C)N2C(=O)C1CC1 (configuration not stated)	.	.	.	.	.	.	/
CC(C)CC(=O)c1c[nH]c(C(=O)NCc2ccc(F)cc2)c1	.	.	.	.	.	.	/
O=S(=O)(c1cc(Cl)ccc1Br)N1CCCCC1	43.0	.	.	.	.	.	31.6
CC(=O)c1ccc(S(=O)(=O)N2CCN(C(=O)c3ccc(-n4nc(C)c(Cl)c4C)cc3)CC2)cc1	41	.	.	/	.	.	.
CCOc1ccc(CNC(=S)Nc2ccccc2)cc1Cl	.	.	.	.	.	.	/
CCn1c(/C=C/c2c(C)[nH]c3ccccc23)nc2ccccc2c1=O	.	.	.	.	.	.	/
CC1CC(C)CN(S(=O)(=O)c2cc3c(cc2Cl)NC(=O)CO3)C1 (configuration not stated)	.	.	.	.	.	.	/
Cc1nn(-c2ccccc2)c(Cl)c1C1C(C#N)=C(N)Oc2c1c(C)nn2-c1ccccc1 (configuration not stated)	47.0	.	.	.	.	.	.
O=C(/C=C/c1ccco1)Nc1ccccc1N1CCCC1	53	.	.	.	.	.	46
O=C(/C=C(/c1ccc(Cl)cc1)n1cncn1)c1ccccc1	43	.	.	.	.	.	31
CCOC(=O)Nc1nc(-c2ccc(Cl)cc2Cl)cs1	40	.	.	.	.	.	.
COc1cccc2c1C(=O)c1c(O)c3c(c(O)c1C2=O)C[C@@](O)(C(=O)CO)C[C@@H]3OC1CC(N)C(O)C(C)O1 (some centres not stated)	/	/	/	/	.	/	/
CNC(=O)c1[nH]cnc1C(=O)N[C@@H](Cc1ccccc1)C(=O)OC(C)(C)C	.	.	.	.	.	.	/
Cc1ccc(C)c(NC2CCCCC2NS(=O)(=O)c2ccccc2)c1 (configuration not stated)	46.3	.	.	.	.	.	.
Cc1nnc(SCC2=C(C(=O)O)N3C(=O)C(NC(=O)COc4ccc(F)cc4)C3SC2)s1 (configuration not stated)	.	.	.	/	.	.	/
COc1ccc(CCNS(=O)(=O)c2ccc(OC)cc2)cc1	44	.	.	.	/	.	.
Cc1ccc(C(C)NC(=S)NC2CCCCC2)c(C)c1 (configuration not stated)	41	.	.	.	.	.	.
Cc1ccc(N2C(=O)c3ccccc3NC2(C(=O)O)c2ccccc2)cc1Cl (configuration not stated)	.	.	.	.	.	.	/
CCOC(=O)c1cnc2c(OC)cccc2c1N1CCN(c2ccc(OC)cc2)CC1	40	.	.	.	.	.	.
Cc1csc(Nc2ccccc2C(F)(F)F)n1	.	.	.	.	.	.	/
Cc1nnnn1/C(=C\c1ccccc1)C(=O)OCC(=O)NC(C)(C)C	45.2	.	.	.	.	.	34.1
CCOC(=O)C1CCN(S(=O)(=O)c2cccc3nonc23)CC1	.	.	.	.	.	.	/
C/C(=N\Nc1ccc(Cl)c(C(=O)O)c1)c1ccccn1	.	.	.	.	.	.	/
O=C(N/N=C/c1ccc(Cl)cc1Cl)c1ccncc1	.	.	.	.	.	.	/
CN1CCN(C(=S)NC(=O)/C=C/c2cccc3ccccc23)CC1	51	.	.	.	.	.	.
SMILES	tim10-1 inh	TIM10 inh	NLRP3 yeast inh	SKKanGAS inh	PfHsp90 set2	tim23-1 inh	tim10-1 confirm
Cc1nn(C(C)C(=O)NC2CCC(C)CC2)c(=O)c2nn(-c3ccccc3)c(C)c12 (configuration not stated)	41	.	.	.	.	.	.
O=C(CCl)NNC(=O)c1c(O)c2ccccc2[nH]c1=O	.	.	.	.	.	.	/
CNC(=S)N/N=C(\C)c1ccc2c(c1)OCCO2	.	.	.	.	.	.	/
O=C1C2C3C=CC(C3)C2C(=O)N1CCN1CCN(S(=O)(=O)/C=C/c2ccccc2)CC1 (configuration not stated)	42	.	.	.	.	.	.
CCOCCCNC(=O)c1cccc(OC2CCN(S(C)(=O)=O)CC2)c1	.	.	.	.	.	.	/
CCN1CCN(C(=O)c2ccc3c(c2)N(Cc2ccc(C)cc2)CCS3)CC1	.	.	.	.	.	.	/
CC(C)(NS(=O)(=O)OCC(Cl)(Cl)Cl)c1ccccc1	.	.	.	.	.	.	/
O=C(ON=C1CCN(S(=O)(=O)c2ccccc2)CC1)c1ccc(F)cc1	52	.	.	.	/	.	54
COC(=O)[C@@]1(C)[C@H]2C(=O)N(C)C(=O)[C@H]2[C@H]2CN=C(SC)N21	.	.	/	/	.	.	/
O=C(Nc1nc2c(Cl)cccc2s1)C1CC1	55.7	.	.	.	.	.	.
COc1cccc(OC)c1C(=O)NC(=S)NCc1ccccc1	.	.	.	.	.	.	/
COc1ccc(OC)c(-c2cc(C(=O)N3CCc4ccccc4C3)no2)c1	41.0	.	.	.	/	.	.
O=C(Nc1ccc(N2CCCCC2)cc1)c1ccccn1	41	.	.	.	.	.	31
Clc1ccc(C2CC(c3cccs3)n3ncnc3N2)c(Cl)c1 (configuration not stated)	41	.	.	.	/	.	.
O=c1c2ccccc2sc2ccc(C#CC3(O)CCCCC3)cc12	41	.	.	.	.	.	35
CN(C(=O)COC(=O)c1nc(Cl)c(Cl)c(Cl)c1Cl)C1CCS(=O)(=O)C1 (configuration not stated)	/	/	/	.	.	/	/
Nc1nc(Nc2ccccc2)nc2ccccc12	41.7	.	.	.	/	.	38.3
CCn1c(NC(=O)c2ccccc2)nc2ccccc21	.	.	.	.	.	.	/
Cc1cccc(-n2c(O)c(C=Nc3cccc(O)c3)c3ccccc3c2=O)n1	.	.	.	.	.	.	/
Brc1ccc(-c2nn3c(Cc4ccccc4)nnc3s2)o1	42	.	.	.	.	.	.
Cc1ccc(C)c(NC(=S)NCCSc2ccc(Cl)cc2)c1	.	.	.	.	.	.	/
COc1ccc2cc(C(=O)N/N=C/c3cc(OC)c(OC)c(OC)c3)[nH]c2c1	40	.	.	.	.	.	.
Cc1ccccc1-c1nnn(CC(=O)Nc2ccc3c(c2)OCCO3)n1	.	.	.	.	.	.	/
NC(N)=N/N=C/c1ccccc1	.	.	.	.	.	.	/
Cc1ccc(-n2c(Cc3cccn3C)nnc2SCC(=O)N2CCc3ccccc32)cc1	42.6	.	.	.	.	.	.
